# Laboratory results from PubChem BioAssay (EPA / NIEHS).
# A structure can be active in one record and inactive in another. Calls of active or inactive are those of the source. Rule for the calls: active = hit-call score of the fitted dose curve at least 0.9, where 1 is the maximum; inactive = score below 0.9.
# What was measured:
# [1] = APR_HepG2_CellCycleArrest_24hr: Apredica 24-hour HepG2 Assay for Cell Cycle Arrest (AID 2282905); details: imaging, actives raise or lower the signal;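 note: cell cycle arrest scored as ratio of 2N to 4N nuclear DNA content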
# Procedure, shortened: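 Step one: dose HepG2 with test compounds, 0.39–200 uM, 0.5% DMSO, 24 hr. Step two: fix, permeabilize, stain nuclei with Hoechst 33342. Step three: image six fields per well at 20x, quantify DNA content, fit bidirectionally relative to DMSO.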
# [2] = APR_HepG2_NuclearSize_24hr: Apredica 24-hour HepG2 Assay for Nuclear Size (AID 2282907); details: high-content imaging, actives raise or lower the signal
# Procedure, shortened: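 After fixation and permeabilization, 24-hr-treated HepG2 cells were stained with Hoechst 33342 and imaged on an ArrayScan (20x). Doses spanned 0.39–200 uM in duplicate. Nuclear diameter changes in either direction were fitted relative to 0.5% DMSO controls.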
# [3] = APR_HepG2_CellLoss_24hr: Apredica 24-hour HepG2 Assay for Cell Loss (AID 2282908); details: high-content imaging;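 for AC50: fit in both directions so a hit may be cell loss or gain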
# Procedure, shortened: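 Duplicate wells received compound at ten concentrations (0.39–200 uM; final DMSO 0.5% v/v). After fixation with formaldehyde, nuclei stained with Hoechst 33342 were imaged at 20x. Loss or gain of cell count was fitted relative to DMSO controls.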
# [4] = APR_HepG2_MicrotubuleCSK_24hr: Apredica 24-hour HepG2 Assay for Microtubule CSK Stabilty (AID 2282909); details: HepG2 microtubule cytoskeleton imaging, actives raise or lower the signal
# Procedure, shortened: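 Microtubule stability is scored from tubulin immunofluorescence in fixed HepG2 cells imaged at 20x. Cells receive ten compound concentrations up to 200 uM for 24 h; taxol and DMSO serve as positive and negative controls.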
# [5] = APR_HepG2_MitoticArrest_24hr: Apredica 24-hour HepG2 Assay for Mitotic Arrest (AID 2282910); details: high-content imaging, actives raise or lower the signal
# Procedure, shortened: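 Treatment lasted 24 hr in the human HepG2 line at 0.39–200 uM, solvent held at 0.5% DMSO. Fixed cells were stained with Hoechst 33342 and anti-phospho-histone H3, imaged at 20x, and analysed by gain- or loss-of-signal fitting against DMSO.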
# [6] = APR_HepG2_MitoMembPot_24hr: Apredica 24-hour HepG2 Assay for Mitochondrial Membrane Potential (AID 2282911); details: imaging, actives raise or lower the signal
# Procedure, shortened: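 Mitochondrial dye uptake (MitoTracker Red CMXRos, 250 nM, 30 min pre-fixation) in HepG2 after 24 hr compound exposure, 0.39–200 uM; ArrayScan images at 20x, activity fitted in both directions relative to DMSO.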
# [7] = APR_HepG2_MitoMass_24hr: Apredica 24-hour HepG2 Assay for Mitochondrial Mass (AID 2282912); details: high-content imaging, actives raise or lower the signal
# Procedure, shortened: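 Readout: fluorescence of MitoTracker Red CMXRos (250 nM, added 30 min pre-fixation) in fixed HepG2 cells imaged by HCS. Exposure lasted 24 hr at 0.39–200 uM; increases and decreases were both fitted relative to DMSO.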
# [8] = APR_HepG2_CellCycleArrest_72hr: Apredica 72-hour HepG2 Assay for Cell Cycle Arrest (AID 2282914); details: high-content imaging, actives raise or lower the signal
# Procedure, shortened: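 Using multiplexed high-content imaging, HepG2 nuclei stained with Hoechst 33342 (2 ug/mL) were analysed for DNA content after fixation and permeabilization. Treatment lasted 72 hr across 0.39–200 uM in duplicate with final DMSO 0.5% v/v; DMSO served as negative control.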
# [9] = APR_HepG2_P-H2AX_72hr: Apredica 72-hour HepG2 Assay for H2AX Phosphorylation (AID 2282916); details: imaging, actives raise or lower the signal;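 note: phospho-histone H2A.x immunostain intensity per cell marking DNA damage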
# Procedure, shortened: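 Phospho-H2A.x imaging endpoint in HepG2 after 72 hr compound exposure (0.39–200 uM, duplicate wells). Activity derived by bidirectional curve fitting with DMSO as baseline.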
# [10] = APR_HepG2_MitoMembPot_72hr: Apredica 72-hour HepG2 Assay for Mitochondrial Membrane Potential (AID 2282917); details: imaging, actives raise or lower the signal
# Procedure, shortened: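 HepG2 cells exposed 72 h to compounds at 0.39–200 uM (0.5% v/v DMSO, duplicates); MitoTracker Red CMXRos 250 nM loaded 30 min before 3.7% formaldehyde fixation, imaged by HCS fluorescence. Bidirectional fit versus DMSO.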
# [11] = APR_HepG2_MitoticArrest_72hr: Apredica 72-hour HepG2 Assay for Mitotic Arrest (AID 2282918); details: high-content imaging, actives raise or lower the signal
# Procedure, shortened: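 Using high-content imaging of fixed HepG2 cells, phospho-histone H3 signal was measured following a 72 hr incubation with ten-point compound dilutions up to 200 uM. DMSO served as the negative control and baseline for bidirectional curve fitting.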
# [12] = APR_HepG2_MicrotubuleCSK_72hr: Apredica 72-hour HepG2 Assay for Microtubule CSK Stabilty (AID 2282919); details: HepG2 microtubule cytoskeleton, high-content imaging, actives raise or lower the signal
# Procedure, shortened: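 Ten-point dosing (0.39–200 uM, 0.5% DMSO) of HepG2 for 72 hr, with taxol as the cytoskeletal positive control. The cells were formaldehyde-fixed and then stained with alpha-tubulin/Cy5 and Hoechst. Imaging at 20x used a −2 um Z offset for tubulin.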
# [13] = APR_HepG2_P-H2AX_24hr: Apredica 24-hour HepG2 Assay for H2AX Phosphorylation (AID 2282920); details: high-content imaging, actives raise or lower the signal
# Procedure, shortened: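 Human HepG2 liver cells, treated 24 hr with test chemicals (0.39–200 uM, final DMSO 0.5% v/v), are fixed and co-stained for phospho-H2A.x and c-Jun with Hoechst. Imaged intensity is fitted in both directions against DMSO controls.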
# [14] = APR_HepG2_StressKinase_72hr: Apredica 72-hour HepG2 Assay for Stress Kinase (AID 2282921); details: HepG2 stress kinase (phospho-c-Jun) imaging, actives raise or lower the signal
# Procedure, shortened: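 Stress kinase signal reflects nuclear phospho-c-Jun staining in fixed, permeabilized cells exposed 72 h to compound at 0.39–200 uM; DMSO-normalized, fitted for increases or decreases.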
# [15] = APR_HepG2_StressKinase_24hr: Apredica 24-hour HepG2 Assay for Stress Kinase (AID 2282922); details: HepG2 stress kinase (phospho-c-Jun) imaging, actives raise or lower the signal
# Procedure, shortened: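 After 24 hr compound treatment (up to 200 uM, final DMSO 0.5% v/v), HepG2 cells are fixed and multiplex-labeled; phospho-c-Jun intensity is captured by high-content fluorescence imaging and analyzed relative to DMSO.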
# [16] = APR_HepG2_NuclearSize_72hr: Apredica 72-hour HepG2 Assay for Nuclear Size (AID 2282925); details: high-content imaging, actives raise or lower the signal
# Procedure, shortened: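 Compounds (0.39–200 uM, final DMSO 0.5%) were applied to HepG2 for 72 hr. Cells were then formaldehyde-fixed, permeabilized and labelled with Hoechst 33342. Nuclear diameter was quantified from six images per well.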
# [17] = molecular target: CCAAT/enhancer-binding protein beta (Homo sapiens) (UniProt P17676); experiment: ATG_C_EBP_CIS: Attagene CIS-FACTORIAL HepG2 Assay for human CCAAT/Enhancer Binding Protein (C/EBP) beta (AID 2282927); details: HepG2 Attagene cis-factorial transcription factor reporter; actives raise or lower the signal
# Procedure, shortened: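 Chemical-treated HepG2 cells (24 h) bearing cis-regulated reporter constructs were processed for total RNA, then reverse transcription, PCR amplification, fluorescent primer extension and fragment analysis; gain- and loss-of-signal were fitted against DMSO.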
# [18] = ATG_CRE_CIS: Attagene CIS-FACTORIAL HepG2 Assay for human cAMP Responsive Element (CRE) binding protein 3 (AID 2282926); details: HepG2 CRE cis-reporter, Attagene multiplexed mRNA; actives raise or lower the signal
# Procedure, shortened: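 Liver-derived HepG2, transfected with a CRE-containing reporter panel, exposed 24 h; transcript levels sized and quantified by capillary electrophoresis of labelled amplicons; signal changes either way referenced to vehicle.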
# Chain of CCAAT/enhancer-binding protein beta (Homo sapiens) (P17676 whole entry, looked up, the tested form may be a part): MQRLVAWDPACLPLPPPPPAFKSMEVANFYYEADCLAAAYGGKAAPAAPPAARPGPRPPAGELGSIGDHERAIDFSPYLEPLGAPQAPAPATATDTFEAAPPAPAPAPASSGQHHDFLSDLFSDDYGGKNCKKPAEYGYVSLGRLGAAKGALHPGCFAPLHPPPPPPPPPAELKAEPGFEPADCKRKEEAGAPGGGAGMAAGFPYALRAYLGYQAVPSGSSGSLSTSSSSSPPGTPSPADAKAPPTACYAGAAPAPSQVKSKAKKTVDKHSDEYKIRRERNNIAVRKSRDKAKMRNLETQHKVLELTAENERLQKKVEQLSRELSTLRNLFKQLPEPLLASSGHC
smiles,measurement,setting,value
OCCN(CCO)CCO,outcome,[1],inactive
same,outcome,[2],inactive
same,outcome,[3],inactive
same,outcome,[4],inactive
same,outcome,[5],inactive
same,outcome,[6],inactive
same,outcome,[7],inactive
same,outcome,[8],inactive
same,outcome,[9],inactive
same,outcome,[10],inactive
same,outcome,[11],inactive
same,outcome,[12],inactive
same,outcome,[13],inactive
same,outcome,[14],inactive
same,outcome,[15],inactive
same,outcome,[16],inactive
same,outcome,[17],inactive
Nc1ccc(N)cc1,AC50,[18],11.7 µM (active)
same,outcome,[18],inactive
same,outcome,[17],inactive
CCCCCCCCCCCCc1cccc(S(=O)(=O)O)c1,outcome,[1],inactive
same,outcome,[2],inactive
same,outcome,[3],inactive
same,outcome,[4],inactive
same,outcome,[5],inactive
same,outcome,[6],inactive
same,outcome,[7],inactive
same,outcome,[8],inactive
same,outcome,[9],inactive
same,outcome,[10],inactive
same,outcome,[11],inactive
same,outcome,[12],inactive
same,outcome,[13],inactive
same,outcome,[14],inactive
same,outcome,[15],inactive
same,outcome,[16],inactive
same,outcome,[18],inactive
same,outcome,[17],inactive
CCCCOC(C)=O,outcome,[18],inactive
same,outcome,[17],inactive
COc1ccccc1N,outcome,[1],inactive
same,outcome,[2],inactive
same,outcome,[3],inactive
same,outcome,[4],inactive
same,outcome,[5],inactive
same,AC50,[6],29.3 µM (active)
same,outcome,[7],inactive
same,outcome,[8],inactive
same,outcome,[9],inactive
same,outcome,[13],inactive
same,outcome,[14],inactive
same,outcome,[15],inactive
same,outcome,[16],inactive
same,outcome,[18],inactive
same,outcome,[17],inactive
Clc1cccc(Cl)c1,outcome,[1],inactive
same,outcome,[2],inactive
same,outcome,[3],inactive
same,outcome,[4],inactive
same,outcome,[5],inactive
same,outcome,[6],inactive
same,outcome,[7],inactive
same,outcome,[8],inactive
same,outcome,[9],inactive
same,outcome,[10],inactive
same,outcome,[11],inactive
same,outcome,[12],inactive
same,outcome,[13],inactive
same,outcome,[14],inactive
same,outcome,[15],inactive
same,outcome,[16],inactive
same,outcome,[18],inactive
same,outcome,[17],inactive
Oc1cc(Cl)c(Cl)cc1Cl,AC50,[1],35.7 µM (active)
same,outcome,[2],inactive
same,AC50,[3],27.7 µM (active)
same,AC50,[4],41.8 µM (active)
same,AC50,[5],38.6 µM (active)
same,outcome,[6],inactive
same,AC50,[7],46.7 µM (active)
same,outcome,[8],inactive
same,AC50,[9],42.4 µM (active)
same,outcome,[10],inactive
same,AC50,[11],29.5 µM (active)
same,outcome,[12],inactive
same,AC50,[13],38.9 µM (active)
same,AC50,[14],51.8 µM (active)
same,outcome,[15],inactive
same,outcome,[16],inactive
same,AC50,[18],39.7 µM (active)
same,AC50,[17],46.5 µM (active)
N#CCC#N,outcome,[18],inactive
same,outcome,[17],inactive
OC[C@@H](O)[C@H]1O[C@@H]2O[C@H](C(Cl)(Cl)Cl)O[C@@H]2[C@H]1O,outcome,[18],inactive
same,outcome,[17],inactive
Nc1ncn[nH]1,outcome,[18],inactive
same,outcome,[17],inactive
CC(=O)CN(CC(C)=O)N=O,outcome,[18],inactive
same,outcome,[17],inactive
CNC(=O)N(C)c1nc2ccccc2s1,outcome,[18],inactive
same,outcome,[17],inactive
CCCCOP(=O)(CCCC)OCCCC,outcome,[18],inactive
same,outcome,[17],inactive
CCOP(=O)(OCC)SCCSCC,outcome,[18],inactive
same,outcome,[17],inactive
CCCSP(=S)(OCC)Oc1ccc(Cl)cc1Cl (centres undefined),outcome,[18],inactive
same,outcome,[17],inactive
[Cl][Sn]([c]1ccccc1)([c]1ccccc1)[c]1ccccc1,AC50,[18],0.367 µM (active)
same,outcome,[17],inactive
